Where a name gives a salt, the structure may show the parent alone.
How the values were obtained:
Conditions in all cases: incubation time: 27 h, anaerobic, 37 °C;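 for the amine columns active = adjusted P below 0.05 in both replicates with a change the same way and a mean fold change under 0.8 or over 1.25; inactive = the rest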
[1] = test system: Clostridium sporogenes DSM 1664; test: growth (OD595) fold change vs plate DMSO controls (fold change (ratio)); higher = more growth
Outline: (§1)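 After 27 h at 37 °C under anaerobic conditions, 96-well cultures in mGAM were shaken and read at 595 nm. The readings were blank-subtracted, corrected for compound background using 20 µM compound solutions in water, and converted to OD with a calibration factor of 5. Growth is defined as the fold change over the median of DMSO controls on each plate. Fold changes above 1.5 were set to NA, and each value is the mean of 2 biological replicates.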

Escherichia coli IAI1 [2] = test: as above
Outline: as §1

[3] = test system: Klebsiella aerogenes DSM 30053; test: as above
Outline: as §1

[4] = test system: Ruminococcus gnavus DSM 108212; test: as above
Outline: as §1

[5] = test system: Klebsiella aerogenes DSM 30053; test: fold change of Histamine concentration vs plate DMSO controls (fold change (ratio)); higher = more amine produced, active = hit call of the paper (significant change in both replicates, either direction)
Outline: (§2)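 Anaerobic mGAM cultures of four gut bacterial strains were grown at 37 °C for 27 h in 80 µL wells, starting at OD 0.1 before 1:1 dilution. Compounds were at 20 µM final (sweeteners 50 µM). Whole cultures were extracted with cold acetonitrile/methanol containing 0.1% formic acid and centrifuged. Amines were quantified by LC–triple-quadrupole MS (dynamic MRM) against external calibration curves and drift-corrected within batch. Each value is the fold change versus plate DMSO controls, averaged over 2 biological replicates.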

[6] = test system: Clostridium sporogenes DSM 1664; test: fold change of Tryptamine concentration vs plate DMSO controls (fold change (ratio)); higher = more amine produced, active = hit call of the paper (significant change in both replicates, either direction)
Outline: as §2

[7] = test system: Ruminococcus gnavus DSM 108212; test: as above
Outline: as §2

Escherichia coli IAI1 [8] = test: fold change of Putrescine concentration vs plate DMSO controls (fold change (ratio)); higher = more amine produced, active = hit call of the paper (significant change in both replicates, either direction)
Outline: as §2

[9] = test system: Klebsiella aerogenes DSM 30053; test: as above
Outline: as §2

Escherichia coli IAI1 [10] = test: fold change of Cadaverine concentration vs plate DMSO controls (fold change (ratio)); higher = more amine produced, active = hit call of the paper (significant change in both replicates, either direction)
Outline: as §2

[11] = test system: Klebsiella aerogenes DSM 30053; test: as above
Outline: as §2

[12] = test system: Ruminococcus gnavus DSM 108212; test: fold change of 2-Phenylethylamine concentration vs plate DMSO controls (fold change (ratio)); higher = more amine produced, active = hit call of the paper (significant change in both replicates, either direction)
Outline: as §2

Compound	growth [1]	growth (Escherichia coli IAI1 [2])	growth [3]	growth [4]	fold change of Histamine concentration [5]	fold change of Tryptamine concentration [6]	fold change of Tryptamine concentration [7]	fold change of Putrescine concentration (Escherichia coli IAI1 [8])	fold change of Putrescine concentration [9]	fold change of Cadaverine concentration (Escherichia coli IAI1 [10])	fold change of Cadaverine concentration [11]	fold change of 2-Phenylethylamine concentration [12]
N=C(N)NC(=O)Cc1c(Cl)cccc1Cl [Guanfacine hydrochloride] (20 µM)	0.939	0.961	1.03	0.811	0.903 (inactive)	0.953 (inactive)	1.01 (inactive)	1.02 (inactive)	0.99 (inactive)	1.01 (inactive)	1.01 (inactive)	1.02 (inactive)
CC(C)COC(=O)OCN1C(=O)CN(CCN2CC(=O)N(COC(=O)OCC(C)C)C(=O)C2)CC1=O [Sobuzoxane] (20 µM)	0.986	0.991	1.03	1.09	1 (inactive)	1.03 (inactive)	1.03 (inactive)	0.986 (inactive)	0.996 (inactive)	0.988 (inactive)	1 (inactive)	1.05 (inactive)
CCOC(=O)[C@H](CCc1ccccc1)N[C@@H](C)C(=O)N(CC(=O)O)C1Cc2ccccc2C1 [Delapril Hydrochloride] (20 µM)	1.16	0.976	0.982	1.15	1.04 (inactive)	0.958 (inactive)	0.974 (inactive)	1 (inactive)	1.02 (inactive)	1.01 (inactive)	0.998 (inactive)	0.905 (inactive)
Cc1c(C)c2c(c(C)c1O)CCC(C)(C(=O)O)O2 (stereo not given) [Trolox] (20 µM)	0.897	0.987	0.962	0.896	1.13 (inactive)	0.995 (inactive)	1.02 (inactive)	0.926 (inactive)	1.04 (inactive)	0.986 (inactive)	0.984 (inactive)	1.03 (inactive)
C[C@]12CCC(=O)C=C1CC[C@@H]1[C@@H]2[C@@H](O)C[C@@]2(C)[C@H]1CC[C@]2(O)C(=O)CO [Hydrocortisone] (20 µM)	0.958	1.03	0.985	1.03	1.04 (inactive)	1.06 (inactive)	1.01 (inactive)	1.04 (inactive)	1 (inactive)	1.03 (inactive)	1 (inactive)	0.975 (inactive)
CC(C(=O)O)c1cccc(Oc2ccccc2)c1 (stereo not given) [Fenoprofen calcium salt dihydrate] (20 µM)	0.882	0.997	1.04	1.21	0.981 (inactive)	0.945 (inactive)	0.951 (inactive)	0.976 (inactive)	0.983 (inactive)	1.03 (inactive)	1 (inactive)	0.937 (inactive)
CCC(=O)c1ccc(O)cc1 [Paroxypropione] (20 µM)	0.967	0.989	0.996	1	1.03 (inactive)	0.946 (inactive)	1.02 (inactive)	1.01 (inactive)	1.02 (inactive)	1.01 (inactive)	1.01 (inactive)	0.952 (inactive)
COC(c1ccccc1)(c1ccccc1)[C@H](Oc1nc(C)cc(C)n1)C(=O)O [Ambrisentan] (20 µM)	0.967	1.2	0.991	1.04	1.07 (inactive)	1.01 (inactive)	1.02 (inactive)	1.21 (inactive)	0.992 (inactive)	0.985 (inactive)	0.997 (inactive)	1.01 (inactive)
CN(C)C(=O)Nc1ccc(Cl)c(Cl)c1 (20 µM)	1.05	1.02	0.938	1.08	1.01 (inactive)	0.947 (inactive)	0.962 (inactive)	0.97 (inactive)	0.976 (inactive)	0.991 (inactive)	0.99 (inactive)	0.954 (inactive)
C#C[C@]1(O)CC[C@H]2[C@@H]3CCC4=CC(=O)CC[C@@H]4[C@H]3CC[C@@]21C [Norethindrone] (20 µM)	1.09	0.973	1	1.22	1.11 (inactive)	1.01 (inactive)	1.03 (inactive)	0.962 (inactive)	1.03 (inactive)	0.98 (inactive)	0.989 (inactive)	1.04 (inactive)
Cc1cn([C@H]2C=C[C@@H](CO)O2)c(=O)[nH]c1=O [Stavudine] (20 µM)	0.967	0.807	0.99	0.994	1.04 (inactive)	0.97 (inactive)	1.01 (inactive)	0.927 (inactive)	1.04 (inactive)	1.21 (inactive)	0.991 (inactive)	1.02 (inactive)
OC[C@H]1OC(O)[C@H](O)[C@@H](O)[C@@H]1O (stereo not given in full) [Glucose/Dextrose] (50 µM)	1.15	0.989	1.01	1.19	1.03 (inactive)	1.01 (inactive)	0.971 (inactive)	0.982 (inactive)	0.872 (inactive)	1.11 (inactive)	1.09 (inactive)	0.935 (inactive)
CNCC(O)c1ccc(O)c(O)c1 (stereo not given) [Racepinephrine hydrochloride] (20 µM)	1.15	1.07	1.27	1.24	0.938 (inactive)	1.05 (inactive)	1.05 (inactive)	1.01 (inactive)	1.02 (inactive)	0.94 (inactive)	1.03 (inactive)	1.05 (inactive)
COC(=O)C1=C(C#N)NC(C)=C(C(=O)OC(C)C)C1c1cccc([N+](=O)[O-])c1 (stereo not given) [Nilvadipine] (20 µM)	1.01	1.18	0.953	0.932	0.971 (inactive)	1.1 (inactive)	1.24 (inactive)	1.15 (inactive)	0.936 (inactive)	1.03 (inactive)	1.02 (inactive)	1.44 (active)
COc1nc(C)nc(Cl)c1NC1=NCCN1 [Moxonidine] (20 µM)	1.05	0.991	0.981	1.01	1.07 (inactive)	1 (inactive)	1.04 (inactive)	1 (inactive)	1.01 (inactive)	1.01 (inactive)	0.991 (inactive)	1.07 (inactive)
C[C@@H]1CCO[C@H]2Cn3cc(C(=O)NCc4ccc(F)cc4F)c(=O)c(O)c3C(=O)N12 [Dolutegravir] (20 µM)	1.06	1.02	0.992	0.891	1.08 (inactive)	1.02 (inactive)	0.954 (inactive)	1.07 (inactive)	0.999 (inactive)	0.984 (inactive)	0.987 (inactive)	0.941 (inactive)
Cn1c([N+](=O)[O-])cnc1COC(N)=O [Ronidazole] (20 µM)	0.00699	1.05	0.963	0.0625	0.617 (active)	0.0193 (active)	0.0355 (active)	0.99 (inactive)	0.97 (inactive)	1.17 (inactive)	1.03 (inactive)	0.0387 (active)
Cc1cc(-c2ccccc2)nnc1NCCN1CCOCC1 [Minaprine dihydrochloride] (20 µM)	1.21	0.985	0.972	1.16	0.939 (inactive)	1.01 (inactive)	0.991 (inactive)	0.963 (inactive)	0.998 (inactive)	1.01 (inactive)	1 (inactive)	0.955 (inactive)
CC(N)CCCC(C)(C)O (stereo not given) [Heptaminol hydrochloride] (20 µM)	1.01	1.1	0.998	1.12	0.999 (inactive)	0.988 (inactive)	1.01 (inactive)	1.05 (inactive)	1 (inactive)	1.04 (inactive)	0.994 (inactive)	1.05 (inactive)
c1ccc2c(c1)Cc1ccccc1-2 [Fluorene] (20 µM)	1	1.04	1.07	1.09	0.932 (inactive)	0.97 (inactive)	1 (inactive)	1.05 (inactive)	1.02 (inactive)	0.914 (inactive)	1.02 (inactive)	0.967 (inactive)
CC(C)OC(=O)C(C(=O)OC(C)C)=C1SC=CS1 [Malotilate] (20 µM)	1.09	1.07	1.08	1.16	0.94 (inactive)	0.958 (inactive)	0.956 (inactive)	1.07 (inactive)	1.04 (inactive)	0.949 (inactive)	1.02 (inactive)	0.88 (inactive)
OC[C@H]1O[C@H](O[C@H]2O[C@H](CO)[C@@H](O)[C@H](O)[C@H]2O)[C@H](O)[C@@H](O)[C@@H]1O [Trehalose dihydrate] (20 µM)	1	1.04	1.08	1.11	0.919 (inactive)	0.967 (inactive)	1.06 (inactive)	1.02 (inactive)	0.986 (inactive)	0.988 (inactive)	1 (inactive)	1.09 (inactive)
N[C@@H](Cc1c[nH]c2ccccc12)C(=O)O [L-Tryptophan] (20 µM)	1.02	0.993	0.989	1.19	1.02 (inactive)	1.04 (inactive)	1.05 (inactive)	0.985 (inactive)	0.995 (inactive)	1.03 (inactive)	0.993 (inactive)	1.08 (inactive)
CCN(CC)C(=O)c1ccc(O)c(OC)c1 [Ethamivan] (20 µM)	1.12	1.02	1.05	0.873	0.973 (inactive)	1.02 (inactive)	1.04 (inactive)	1.02 (inactive)	1.02 (inactive)	1.01 (inactive)	1.01 (inactive)	1.05 (inactive)
COC(=O)C1=C(C)NC(C)=C(C(=O)O[C@H]2CCN(Cc3ccccc3)C2)[C@H]1c1cccc([N+](=O)[O-])c1 [Barnidipine Hydrochloride] (20 µM)	0.993	1.08	0.991	1.06	1.01 (inactive)	0.969 (inactive)	0.992 (inactive)	0.989 (inactive)	0.999 (inactive)	1.02 (inactive)	1.01 (inactive)	0.944 (inactive)

— the supplement of paper PMC12494721
